Experimental data: PubChem BioAssay (EPA / NIEHS)
Active and inactive are the calls of the source. The calls were made as follows: active = hit-call score of the fitted dose curve at least 0.9, where 1 is the maximum; inactive = score below 0.9.

Test: ATG_M_06_CIS: Attagene CIS-FACTORIAL HepG2 Assay for M06 Transcription Factor (Internal Marker) (AID 2282950)
Settings: HepG2 Attagene CIS-FACTORIAL M06 internal marker reporter; actives raise or lower the signal
Experimental: ATG_CIS is a cell-based, multiplexed-readout assay that uses HepG2, a human liver cell line, with measurements taken at 24 hours after chemical dosing in a 24-well plate.ATG_M_06_CIS is one of 52 assay component(s) measured or calculated from the ATG_CIS assay. It is designed to make measurements of mRNA induction, a form of inducible reporter, as detected with fluorescence intensity signals by Reverse transcription polymerase chain reaction (RT-PCR) and Capillary electrophoresis technology.Data from the assay component ATG_M_06_CIS was analyzed into 1 assay endpoint. This assay endpoint, ATG_M_06_CIS, was analyzed with bidirectional fitting relative to DMSO as the negative control and baseline of activity. Using a type of inducible reporter, measures of mRNA for gain or loss-of-signal activity can be used to understand the background control at the transcription factor-level as they relate to the gene . Furthermore, this assay endpoint can be referred to as a secondary readout, because this assay has produced multiple assay endpoints where this one serves a background control function. To generalize the intended target to other relatable targets, this assay endpoint is annotated to the background measurement intended target family, where the subfamily is internal marker.
Human liver HepG2 cells are transiently transfected with multiple reporter transcription units (MRTUs) in 6-well plates using FuGene 6 reagent (Roche; 3 ml FuGene/1 mg DNA). The MRTU constructs are regulated by a cis-regulating element (promoter). […] A major difference between the CIS and TRANS system is that in CIS activities of endogenous TFs are measured, whereas the TRANS assay evaluates changes in activities of exogenous, chimeric NR-Gal4 proteins. […] At the end of 24 hour incubation, total RNA was isolated using TriZol reagent (Invitrogen). The isolated RNA is then reverse-transcribed using oligo(dT) primer and Mo-MLV reverse transcriptase (Invitrogen) with DNAse I (Ambion) treatment for 30 min. The one-tenth of the produced cDNA was amplified by PCR using Taq DNA polymerase (Invitrogen) and two reporter sequence-specific primers. The PCR products were fluorescently labeled by primer extension with 6-arboxyfluorescein (6-FAM) 5'-labeled reporter sequence-specific primer (2 min at 95 C, 20 s at 68 C and 10 min at 72 C) and these products were digested with 5U of HpaI (New England Biolabs) for 2h at 37 C. The fragments were purified using Qiaquick PCR columns (Qiagen), analyzed on an ABI 3130xL genetic analyzer (Applied Biosystems) with peak positions identified by using a set of X-rhodamine (ROX)-labeled MapMarker1000 molecular weight standards (BioVentures). The raw capillary electrophoresis data was processed using Attagraph software (Attagene).

Compound | outcome
CC(=O)OCCOCCOCCOC(C)=O | inactive
C[Si]1(C)O[Si](C)(C)O[Si](C)(C)O[Si](C)(C)O1 | inactive
NS(=O)(=O)c1cc2c(cc1Cl)NCNS2(=O)=O | inactive
CC(C)(C)c1cc(O)c(C(C)(C)C)cc1O | inactive
COc1cc(-c2nc(NC(=O)c3cc4cc(C)cc(C)c4n3CC(=O)O)sc2CCC2CCCCC2)c(OC)cc1Cl | inactive
O=C(O)CCCCC(=O)O | inactive
CCCCN(CCCC)CCCC | inactive
COCCOCCOC | inactive
CCCCCC(=O)O | inactive
Cc1ccc2ncccc2c1 | inactive
CCOC(=O)C(C)(C)Oc1ccc(Cl)cc1 | inactive
O=[N+]([O-])C(CO)(CO)CO | inactive
C=CCOC(=O)c1ccccc1C(=O)OCC=C | inactive
FC(F)(F)C(F)(F)C(F)(F)C(F)(F)C(F)(F)C(F)(F)CCI | inactive
Nc1ccc(S(=O)(=O)c2ccc(N)cc2)cc1 | inactive
Cc1nc(-c2ccc3c(c2)CCN(CCC2CCC(NC(=O)/C=C/c4ccc(F)cc4)CC2)CC3)no1 (stereo not given) | inactive
COCCOC[C@H](CC1(C(=O)NC2CCC(C(=O)O)CC2)CCCC1)C(=O)Oc1ccc2c(c1)CCC2 (stereo not given in full) | inactive
CC(C)c1ccc(C(=O)N=C(N)N)cc1S(C)(=O)=O | inactive
c1cc(-c2ccncc2)ccn1 | inactive
CC1=C(/C=C/C(C)=C/C=C/C(C)=C/CO)C(C)(C)CCC1 | inactive

Compound | outcome
Clc1cc(Cl)c(Cl)cc1Cl | inactive
Cc1c(C(=O)O)c(O)cc2c1C(=O)c1c(O)c([C@@H]3O[C@H](CO)[C@@H](O)[C@H](O)[C@H]3O)c(O)c(O)c1C2=O | inactive
CC(CO)OC(C)CO (stereo not given) (tested in a mixture with another compound) | inactive
Cc1ccc(C(C)C)c(O)c1 | inactive
COc1ccc(S(=O)(=O)N2C(=O)[C@@](c3ccccc3OC)(N3C[C@H](O)C[C@H]3C(=O)N(C)C)c3cc(Cl)ccc32)c(OC)c1 | inactive
O=C(OCCCCCOC(=O)c1ccccc1)c1ccccc1 | inactive
CC(=O)Oc1ccccc1C(=O)O | inactive
COc1cc(S(=O)(=O)O)c(C)cc1N=Nc1c(O)ccc2cc(S(=O)(=O)O)ccc12 | inactive
NCCO | inactive
O=c1[nH]cc(F)c(=O)[nH]1 | inactive
COc1cccc2c1C(=O)c1c(O)c3c(c(O)c1C2=O)C[C@@](O)(C(=O)CO)C[C@@H]3O[C@H]1C[C@H](N)[C@H](O)[C@H](C)O1 | inactive
CNC(=O)[C@H]1O[C@@H](n2cnc3c(NCc4cc(Cl)ccc4OCc4cc(C)no4)ncnc32)[C@H](O)[C@@H]1N | inactive
CCCCCCCCCCCCCCCC | inactive
OC[C@@H](O)[C@@H](O)[C@H](O)[C@H](O)CO | inactive
CCNc1cccc(C)c1 | inactive
Cc1cccc(Nc2cc(Cl)nc(SCC(=O)O)n2)c1C | inactive
Cc1nc(C)nc(N2C[C@@H](C)N(c3ccnc([C@@H](C)O)n3)[C@@H](C)C2)n1 | inactive
CCCCCCCC=O | inactive
COc1cc(/C=C/C(=O)CC(=O)/C=C/c2ccc(O)c(OC)c2)ccc1O | inactive
CCCCc1ccc2c(n1)[C@@H](c1ccc(OC)cc1C[C@H](C)C(=O)O)[C@H](C(=O)O)[C@H]2c1ccc2c(c1)OCO2 | inactive
